Structures can show the parent of a compound that is named as a salt. Values without a mark were called inactive.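 The calls were made as follows: active = log2 fold change beyond 2 SD from the library mean after excluding viability outliers; inactive = within 2 SD.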
Target: PARP1 L713F-nLuc biosensor (HCT116) (UniProt P09874)
Experiment: PARP1 L713F-nLuc/akaLuc ratio relative to DMSO control (biosensor stabilization) (fold change); higher = more PARP1 biosensor stabilization (target engagement / stabilizer), active = hit call of the paper
Settings: 24 h
[1] = stock concentration (mM; final µM = stock mM x 1): 10
[2] = stock concentration (mM; final µM = stock mM x 1): 2

Chain of PARP1 L713F-nLuc biosensor (HCT116) (P09874 whole entry L713F, looked up): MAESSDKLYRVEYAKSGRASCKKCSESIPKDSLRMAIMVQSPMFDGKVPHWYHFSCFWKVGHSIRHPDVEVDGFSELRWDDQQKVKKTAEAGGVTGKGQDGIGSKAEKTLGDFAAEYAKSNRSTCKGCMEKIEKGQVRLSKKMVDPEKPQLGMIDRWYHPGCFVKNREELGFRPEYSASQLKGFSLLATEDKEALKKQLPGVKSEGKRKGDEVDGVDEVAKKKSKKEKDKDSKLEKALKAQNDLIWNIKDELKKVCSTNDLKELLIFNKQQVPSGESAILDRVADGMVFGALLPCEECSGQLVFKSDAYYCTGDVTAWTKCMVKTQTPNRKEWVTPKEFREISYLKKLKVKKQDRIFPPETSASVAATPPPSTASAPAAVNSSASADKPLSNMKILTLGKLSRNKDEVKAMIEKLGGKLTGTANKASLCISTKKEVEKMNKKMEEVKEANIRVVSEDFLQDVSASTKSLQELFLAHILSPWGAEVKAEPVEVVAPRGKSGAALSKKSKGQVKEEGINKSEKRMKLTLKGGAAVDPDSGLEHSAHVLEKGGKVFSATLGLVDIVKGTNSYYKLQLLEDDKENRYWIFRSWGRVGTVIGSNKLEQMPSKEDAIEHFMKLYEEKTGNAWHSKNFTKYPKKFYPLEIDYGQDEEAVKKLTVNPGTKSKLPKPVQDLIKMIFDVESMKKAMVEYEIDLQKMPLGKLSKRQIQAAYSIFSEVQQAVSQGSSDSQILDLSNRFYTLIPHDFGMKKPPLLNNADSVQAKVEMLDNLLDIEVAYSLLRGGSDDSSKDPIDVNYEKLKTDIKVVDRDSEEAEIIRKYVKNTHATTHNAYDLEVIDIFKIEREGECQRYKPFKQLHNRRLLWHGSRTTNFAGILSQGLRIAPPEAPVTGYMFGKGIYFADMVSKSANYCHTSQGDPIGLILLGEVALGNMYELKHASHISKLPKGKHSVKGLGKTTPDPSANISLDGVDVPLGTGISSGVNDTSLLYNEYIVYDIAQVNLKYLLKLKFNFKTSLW

CC(C)(O)[C@H]1CC[C@H](Nc2ccc3ncc(-c4cccc(C(F)(F)F)c4)n3n2)CC1
PARP1 L713F-nLuc/akaLuc ratio [1]: 0.732

O=C(O)c1ccccc1Nc1cccc(C(F)(F)F)c1 [Flufenamic acid]
PARP1 L713F-nLuc/akaLuc ratio [1]: 1.23

Cc1[nH]n(-c2ccccc2)c(=O)c1N=Nc1ccc(N2CCOCC2)cc1
PARP1 L713F-nLuc/akaLuc ratio [1]: 1.04

O=c1c(O)c(-c2ccc(O)c(O)c2)oc2cc(O)ccc12 [Fisetin]
PARP1 L713F-nLuc/akaLuc ratio [1]: 0.701

N#CC1(c2ccc(NC(=O)c3cccnc3NCc3ccncc3)cc2)CCCC1
PARP1 L713F-nLuc/akaLuc ratio [1]: 0.967

CC(C)(C)c1nc(-c2cccc(NS(=O)(=O)c3c(F)cccc3F)c2F)c(-c2ccnc(N)n2)s1
PARP1 L713F-nLuc/akaLuc ratio [1]: 0.885

O=c1ncccn1[C@@H]1O[C@H](CO)[C@@H](O)[C@H]1O [Zebularine]
PARP1 L713F-nLuc/akaLuc ratio [1]: 0.711

COC(=O)c1ccc(OC(=O)CCCCCCC(=O)NO)cc1 [Remetinostat]
PARP1 L713F-nLuc/akaLuc ratio [1]: 1.25

N#Cc1ccc(-c2csc(NN=C3CCCC3)n2)cc1 [Remodelin (hydrobromide)]
PARP1 L713F-nLuc/akaLuc ratio [1]: 0.897

O=C(O)c1ccc2c(c1)nc(Nc1cccc(Cl)c1)c1ccncc12 [Silmitasertib (CX-4945)]
PARP1 L713F-nLuc/akaLuc ratio [1]: 0.822

CS(=O)(=O)c1ccc(-c2nnc(/C=C/c3nnc(-c4ccc(C#N)cc4)o3)n2-c2ccccc2Cl)nc1
PARP1 L713F-nLuc/akaLuc ratio [1]: 0.886

COc1cc2ncnc(Nc3ccc(NC(=O)c4ccccc4)cc3)c2cc1OC [Aurora kinase inhibitor-2]
PARP1 L713F-nLuc/akaLuc ratio [1]: 1.35

CC1(C)C=Cc2cc(CCn3c4ccccc4c4ccccc43)cc(C=O)c2O1
PARP1 L713F-nLuc/akaLuc ratio [1]: 1.78

COc1ccc(-n2c(SCCCN3C(=O)c4cccc5cccc(c45)C3=O)nnc2-c2ccncc2)cc1
PARP1 L713F-nLuc/akaLuc ratio [1]: 0.933

COc1cc2c(Nc3ccc(NC(=O)c4ccccc4)cc3)ncnc2cc1OCCCN1CCOCC1
PARP1 L713F-nLuc/akaLuc ratio [1]: 0.809

CO[C@H]1C[C@@H]2CC[C@@H](C)[C@@](O)(O2)C(=O)C(=O)N2CCCC[C@H]2C(=O)O[C@H]([C@H](C)C[C@@H]2CC[C@@H](OP(C)(C)=O)[C@H](OC)C2)CC(=O)[C@H](C)/C=C(\C)[C@@H](O)[C@@H](OC)C(=O)[C@H](C)C[C@H](C)/C=C/C=C/C=C/1C [Ridaforolimus (Deforolimus, MK-8669)]
PARP1 L713F-nLuc/akaLuc ratio [1]: 1.7

O=C(Nc1cccnc1)N1CCC(Cc2cccc(Oc3ccc(C(F)(F)F)cn3)c2)CC1
PARP1 L713F-nLuc/akaLuc ratio [1]: 0.451

CC(C)(C)NC(=O)[C@H]1CC[C@H]2[C@@H]3CC[C@H]4NC(=O)C=C[C@]4(C)[C@H]3CC[C@]12C [Finasteride]
PARP1 L713F-nLuc/akaLuc ratio [1]: 1.22

CN1CCN(c2cccc(Nc3nc4c(-c5ccc(S(C)(=O)=O)cc5)cccn4n3)c2)CC1
PARP1 L713F-nLuc/akaLuc ratio [1]: 0.968

Cn1ncc(Cl)c1-c1cc(C(=O)N[C@H](CN)Cc2cccc(F)c2)sc1Cl [Afuresertib]
PARP1 L713F-nLuc/akaLuc ratio [1]: 1.63

S=c1[nH]cnc2nc[nH]c12 [Mercaptopurine (6-MP)]
PARP1 L713F-nLuc/akaLuc ratio [1]: 2.51

CC/C(=C(\c1ccccc1)c1ccc(OCCNC)cc1)c1ccccc1 [N-Desmethyltamoxifen (hydrochloride)]
PARP1 L713F-nLuc/akaLuc ratio [1]: 0.968

O=C(O)CC[C@H]1CC[C@@](c2cc(F)ccc2F)(S(=O)(=O)c2ccc(Cl)cc2)CC1
PARP1 L713F-nLuc/akaLuc ratio [1]: 0.688

O=C([C@@H](Cc1cccc(C(F)(F)F)c1)NS(=O)(=O)c1cc(F)c2c(c1)CCNC2)N1CCCC1 [PFI-2 (hydrochloride)]
PARP1 L713F-nLuc/akaLuc ratio [1]: 0.92

CCCCNC(=N)NC(=N)N [Buformin (hydrochloride)]
PARP1 L713F-nLuc/akaLuc ratio [1]: 0.782

CN(C(=O)c1ccc(F)cc1C(F)(F)F)C1CCN(c2nnc(-c3ccnn3C)c3ccccc23)CC1
PARP1 L713F-nLuc/akaLuc ratio [2]: 1.11

Cc1cc(C)c(CNC(=O)c2cc(-c3ccc(CN4CCOCC4)cc3)cc3c2cnn3C2CCCC2)c(=O)[nH]1
PARP1 L713F-nLuc/akaLuc ratio [2]: 1.45

Reference: the supplement of paper PMC11624193, “Coupling cellular drug-target engagement to downstream pharmacology with CeTEAM” (Nature Communications, 2024)
